# Source: PubChem BioAssay AID2551 (National Center for Advancing Translational Sciences (NCATS), 2010)
# “And” between values parts separate entries of the source, which are not always exact repeats. Identical values can stand only once. Out of some 310,000 compounds screened, about 17,000 (5.5%) were called active. Inconclusive results (about 11%) are left out. The entries come from a sample that favours actives as a whole. Values without a mark were called inactive. The call rests on the fitted dose curve; in most records, active means well fitted inhibition curve with a large enough effect; inconclusive means small, poorly fitted or top-dose-only effect, or effect the other way; inactive means no such curve, though single readings can be large or run the other way.
# Molecular target: Nuclear receptor ROR-gamma (Mus musculus) (UniProt P51450)
# Assay: qHTS for inhibitors of ROR gamma transcriptional activity; further: nearly all actives have a fitted effect of over 60% in size
# Details: Drosophila S2 Gal4-RORgamma UAS-luciferase reporter, 20 h; series mostly up to 53.6 µM; activity change, negative = inhibition: at the top concentration
# How it was run: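 ROR gamma transcriptional activity was tracked as Gal4-UAS luciferase output in stably transfected Drosophila Schneider cells, with compound added 1 hr before 700 uM copper sulfate induction and a 20 hr ambient-temperature incubation.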
# On the % scale 0 is the no-effect control and ±100 the full control effect; potency means the concentration at half of the fitted maximal effect.
# Nuclear receptor ROR-gamma (Mus musculus), sequence (P51450 whole entry, looked up): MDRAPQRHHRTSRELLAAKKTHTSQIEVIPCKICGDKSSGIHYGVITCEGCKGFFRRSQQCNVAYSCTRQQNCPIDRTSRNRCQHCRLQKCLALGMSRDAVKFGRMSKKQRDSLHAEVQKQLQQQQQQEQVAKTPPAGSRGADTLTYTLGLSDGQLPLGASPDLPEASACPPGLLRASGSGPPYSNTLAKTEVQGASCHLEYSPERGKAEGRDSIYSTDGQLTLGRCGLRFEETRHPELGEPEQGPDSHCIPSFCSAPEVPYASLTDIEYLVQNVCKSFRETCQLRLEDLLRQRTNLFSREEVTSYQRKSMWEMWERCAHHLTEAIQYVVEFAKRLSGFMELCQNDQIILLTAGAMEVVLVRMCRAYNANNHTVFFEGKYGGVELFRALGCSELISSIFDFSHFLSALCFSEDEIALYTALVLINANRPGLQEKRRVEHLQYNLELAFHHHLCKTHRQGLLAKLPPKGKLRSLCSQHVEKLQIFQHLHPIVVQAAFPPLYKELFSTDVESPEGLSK
SMILES,"activity change, negative = inhibition",Potency
Cc1ccc(-c2csc(N3CCN(c4cc5c(cc4Cl)nc(-c4ccncc4)n5CCOCCO)CC3)n2)cc1,-30.6%,
C/C(=N/NC(=O)c1ccc(Br)o1)c1ccc(C)o1,-4.16%,
CN1C(=O)CN2CCc3ccccc3C2c2cc(Cl)ccc21 (stereo unspecified),15.5%,
COC(=O)c1ccc(NC(=O)CSc2nc(N)c(NC(=O)c3ccc(Br)o3)c(=O)[nH]2)cc1,5.56%,
Clc1ccc2nc(CSc3ccccc3)cn2c1,,14.1 µM (active)
CC(Sc1nnc2c(n1)C1CCC2(C)C1(C)C)C(=O)Nc1ccccc1 (stereo unspecified),8.52%,
COC(=O)CN1C(=O)[C@H]2[C@@H](/C=C/c3ccccc3)N3C(=O)CN(Cc4ccccc4)C(=O)[C@@]3(Cc3ccccc3)[C@H]2C1=O,14.6%,
CCCCCc1ccc(-c2ccc(C(=O)O)cc2)nc1,,6.31 µM (active)
COC(=O)c1sccc1NC(=S)Nc1ccc(C)cc1,11.9%,
CCOC(=O)COc1cc(O)c2c(=O)cc(-c3ccccc3)oc2c1,-12%,
Cc1cccc(NC(=O)C2CCN(C(=O)NC3CCCCC3)CC2)c1,-25.8%,
COc1cc(NS(=O)(=O)c2ccc3ccccc3c2)c2ncccc2c1,,1.12 µM (active) and 178 nM (active)
COc1ccc(-c2csc(NC(=O)CCCc3cccs3)n2)cc1,22.6%,
CCCCNC(=O)N(O)C1N(/N=C/c2ccc(N(C)C)cc2)C(=S)SC1(C)C (stereo unspecified),-35.3%,
COc1cc(S(=O)(=O)N2CCN=C2c2ccccc2)ccc1Cl,4.5%,
CC(=O)OCC(NC(=O)C(Cc1ccccc1)NC(=O)OC(C)(C)C)C1OC(n2ccc(=O)[nH]c2=O)C(OC(C)=O)C1OC(C)=O (stereo unspecified),25.8%,
O=C(CC(=O)N/N=C\c1ccc(F)cc1)NCCc1ccccc1,24.3%,
CCOC(=O)c1c(C)nc(-c2ccccc2)nc1NC(=O)C(C)C,13.9%,
CC1(C)Oc2ccc3ccc(=O)oc3c2/C(=N/O)C1=O,-6.38%,

SMILES,"activity change, negative = inhibition",Potency
CCN(CC)CCCNC(=O)c1c(O)c2cc(F)cc3c2n(c1=O)C(C)CC3 (stereo unspecified),-23%,
CCCC(=O)N(CCc1ccccc1)Cc1nc2ccccc2c(=O)[nH]1,15.3%,
COC(=O)C1(C)CC1(c1ccccc1)c1ccccc1 (stereo unspecified),28%,
Cc1ccc(S(=O)(=O)NNC(=O)Nc2cccc3ccccc23)cc1,2.09%,
Cc1cc(=O)n2nc(N3CCCC(C(=O)NCc4cccc(Cl)c4)C3)sc2n1 (stereo unspecified),-0.13%,
O=C(c1ccccc1F)N(Cc1ccccc1)Cc1ccccc1,6.23%,
Cc1cc(NS(=O)(=O)c2ccc(NC(=O)c3cccnc3)cc2)nc(C)n1,-34%,
Cc1cc(NCc2ccco2)n2c(nc3ccccc32)c1C#N,38.8%,
CC(N=Cc1nc(-c2ccccc2)oc1O)c1ccccc1 (stereo unspecified),20.3%,
Cc1csc(-c2coc3cc(O[C@@H]4O[C@H](CO)[C@@H](O)[C@@H](O)[C@H]4O)ccc3c2=O)n1,,3.16 µM (active)
CC1CN(CC(=O)NC(C)c2ccccc2)CC(C)O1 (stereo unspecified),-6.55%,
COC(=O)c1cn(C(=O)c2ccc(Cl)cc2)c2ccccc12,13.7%,
COc1cc(NC(=S)N2CCCC(C)C2)c(OC)cc1Cl (stereo unspecified),,12.6 µM (active)
CC1=CC(C)(C)N(C(=O)CSc2nnc(-c3ccccc3)o2)c2ccc(C)cc21,3.05%,
COc1ccc(CCNC(=O)C(=O)NCC2OCCN2S(=O)(=O)c2ccc(F)cc2)cc1OC (stereo unspecified),23.6%,
CCOC(=O)N1CCN(C(=S)Nc2ccc(C)cc2C)CC1,-1.33%,
Cc1ccc(Nc2nc(N)nc(CSc3nnc(C)s3)n2)cc1,21.9%,
C=CCc1ccccc1OCC(O)CN1CCN(CCO)CC1 (stereo unspecified),7.01%,
Cc1ccc(C(=O)N2CC(=O)Nc3ccc(F)cc3C2c2ccc(F)cc2)cc1 (stereo unspecified),40.3%,

SMILES,"activity change, negative = inhibition",Potency
Cc1ccc(N2C(=O)CN=C2Nc2nc(C)cc(C)n2)cc1,-23.8%,
Cc1ccc(NC(=S)N(CCN2CCCCC2)Cc2ccco2)cc1C,,10 µM (active)
CC(C)CC(=O)NC(=S)NCc1ccccc1,,5.01 µM (active)
Cc1cc(C(=O)NC2CCCc3c2cnn3-c2cccc(C)c2C)c(C)o1 (stereo unspecified),-111%,
Cc1ccc(C)c(NC(=O)c2cc(-c3cc(C)cc(C)c3O)n[nH]2)c1,9.87%,
Cc1c(CC(=O)NCC(=O)NCC(=O)O)c(=O)oc2cc3oc4c(c3cc12)CCCC4,-13.2%,
COc1ccc(-c2csc(N3CCN(Cc4ccc5c(c4)OCO5)CC3)n2)cc1,-0.746%,
Cc1[nH]c(C)c(S(=O)(=O)N2CCC(C)CC2)c1C(=O)N1CCCC1,-11.5%,
CC(CNC(=O)c1ccc(Br)o1)NC(=O)c1ccc(Br)o1 (stereo unspecified),-15%,
O=C(Nc1nnc(C2=COCCO2)o1)c1ccc([N+](=O)[O-])s1,,2.82 µM (active)
COCCN1CCN(C(=O)c2cc(COc3ccc(F)cc3Cl)on2)CC1,4.15%,
O=C(CSCc1c(Cl)cccc1Cl)NN1C(=O)c2ccccc2C1=O,-1.68%,
N=C1/C(=C/c2cccn2-c2cccc([N+](=O)[O-])c2)C(=O)N=C2SC=CN12,,5.01 µM (active)
O=S(=O)(NC1CCCCC1N1CCCCC1)c1ccc(Cl)cc1 (stereo unspecified),-5.75%,
CCc1nc(Nc2ccc(NC(C)=O)cc2)c2oc3ccccc3c2n1,3.42%,
CC(C)Oc1ccc(Cc2n[nH]c(=S)n2Cc2ccccc2)cc1Cl,,3.98 µM (active)
O=C(NCc1ccccc1)C(c1ccco1)N(C(=O)c1csnn1)c1ccccc1F (stereo unspecified),1.19%,
COc1ccc(-c2cn3ccsc3n2)cc1,-43.2%,
